Molecules are shown by their SMILES. Values joined by “and” are separate entries in the source; they are usually repeats but may differ in a detail not shown here. Equal values may be shown once. Records with an inconclusive call do not appear. Entries that show only a call come without a potency. A number with no mark means an inactive call. Active and inactive are the calls of the source. Calls follow the shape of the dose curve; as a rule, active = well fitted inhibition curve with a large enough effect in the repeat runs; inconclusive = weak or mixed curves; inactive = flat fitted curve, though single readings scatter.
Potency is read from the fitted curve at half-maximal effect.

A short description of this test: qHTS assay to identify small molecule HDAC inhibitors (AID 1259364). Also: nearly all actives have a fitted effect of over 45% in size. As to activity change, negative = inhibition: top concentration of the series differs between compounds. The conditions noted are these: HCT-116 HDAC-Glo I/II luminescence, 2 h; series mostly up to 92.4 µM; activity change, negative = inhibition: at the top concentration. The source says: U.S. Tox21 Program National Center for Advancing Translational Sciences [NCATS] NIH Chemical Genomics Center [NCGC] U.S. Environmental Protection Agency [EPA] National Institutes of Environmental Health Sciences [NIEHS] National Toxicology Program [NTP] U.S. Food and Drug Administration [FDA] Tox21 Assay Overview: Histone deacetylases (HDACs) are a group of epigenetic enzymes that regulate gene expression by histone deacetylation. HDACs are capable of introducing epigenetic modifications and such aberrations contribute to the onset and progression of several human diseases, thus making HDACs a popular therapeutic target. For identifying endogenous class I/II HDAC inhibitors a homogenous, luminogenic HDAC I/II cell based assay was used to measure the relative activity of class I and II HDACs from cells. Wild type HCT-116 cells were used to screen Tox21 libraries for identifying class I/II HDAC inhibitors.
Tox21 Assay Protocol Summary: HCT-116 cells were dispensed at 1,500 per well in 5uL of culture medium into white solid bottom 1536-well plates (Greiner Bio-One, Monroe, NC) using a Multidrop Combi (Thermo Scientific, Waltham, MA) dispenser. The assay plates were incubated at 37 C and 5% CO2 for an overnight, and then 23nL of compounds dissolved in DMSO and positive control were transferred using a Pintool station (Wako, San Diego, CA). The assay plates were incubated at 37C and 5% CO2 for 2hr. After compound treatment, 4uL of HDAC-Glo reagent (Promega Corporation, Madison, WI) was added to each well of the assay plates using Flying Reagent Dispenser (FRD, Aurora Discovery, San Diego, CA) and incubated the assay plates at room temperature for 30min. The luminescence signal was quantified using a ViewLux plate reader (Perkin Elmer, Shelton, CT).
Background: qHTS replaces the single test concentration by a dilution series.
On to `Nc1ccc(Cl)c(Cl)c1`, for which the Potency entry is “inactive”.
On the same count and under the same terms, the same measure for `c1nc[nH]n1`: “inactive”; for `CC(C)=CC1C(C(=O)OCc2coc(Cc3ccccc3)c2)C1(C)C` (stereo not given): “inactive”; for `C=CCN(CC=C)C(=O)C(Cl)Cl`: “inactive”.
For the compound `C=CCc1ccc(OC)cc1`, the Potency result is “inactive”.
On to `N#CC(Br)Br`, for which the Potency result was “inactive”.
Still for that read-out and setting: with `CCOP(=S)(OCC)O/N=C(\C#N)c1ccccc1` the entry was “inactive”.
With `C=C(C)C(=O)OCC1CO1` (stereo not given), the Potency result was “inactive”.
The same measure, in the same setting: the same measure for `NC(=S)Nc1ccccc1`: “inactive”; for `Nn1cnnc1`: “inactive”; for `C#CCOS(=O)OC1CCCCC1Oc1ccc(C(C)(C)C)cc1` (stereo not given): “inactive”.
Regarding `O=Cc1ccco1`, the Potency entry is “inactive”.
The same measure, in the same setting: with `C[C@]12CCC(=O)C(O)=C1CC[C@@H]1[C@@H]2CC[C@]2(C)C(=O)CC[C@@H]12` the entry was “inactive”; with `CC(C)C(=O)OCC(C)(C)C(OC(=O)C(C)C)C(C)C` (stereo not given), “inactive”; with `CC(C)(c1cc(Cl)c(O)c(Cl)c1)c1cc(Cl)c(O)c(Cl)c1`, “inactive”.
Same read-out and setting: the same measure for `Cc1ccccc1[N+](=O)[O-]`: “inactive”.
Same read-out and setting: with `O=C(O)CC[N+](=O)[O-]` the entry was “inactive”.
`CCCCCCCCC(=O)NCc1ccc(O)c(OC)c1`: the Potency result is “inactive”.
In the case of `c1ccc(P(c2ccccc2)c2ccccc2)cc1`, the Potency entry was “inactive”.
For `O=C(NC(=O)c1c(F)cccc1F)Nc1ccc(Cl)cc1`, the Potency result is “inactive”.
As to `NCc1cccnc1`, the Potency entry was “inactive”.
Still for that read-out and setting: with `CCCCC(CC)COC(=O)Cl` (stereo not given) the entry was “inactive”.
As for `Cc1cccc(N)c1N`, the “activity change, negative = inhibition” value was -15.2%.
Take `Nc1ccc(-c2ccc(N)c(N)c2)cc1N`: the Potency was 54.3 µM (active).
Still for that read-out and setting: with `CNC(=O)N(C)c1nnc(C(C)(C)C)s1` the figure was 27.3 µM (active).
Same read-out and setting: the same measure for `O=C(Nc1ccc(Br)cc1)c1cc(Br)cc(Br)c1O`: 6.83 µM (active) and 6.11 µM (active) and 6.68 µM (active).
Consider `CCC(=O)O[C@H]1CC[C@H]2[C@@H]3CCC4=CC(=O)CC[C@]4(C)[C@H]3CC[C@]12C`, for which the Potency result was “inactive”.
The same measure, in the same setting: the same measure for `Cc1cc(Cl)ccc1OCCCC(=O)O`: “inactive”; for `C#C[C@]1(O)CC[C@H]2[C@@H]3CCC4=CC(=O)CC[C@]4(C)[C@H]3CC[C@@]21C`: “inactive”.
For the compound `O=C(CCl)c1ccccc1`, the “activity change, negative = inhibition” value is -15.7%.
As to `Nc1c(Cl)cc([N+](=O)[O-])cc1Cl`, the Potency result was “inactive”.
Still for that read-out and setting: the same measure for `COC(=O)c1sccc1S(=O)(=O)NC(=O)Nc1nc(C)nc(OC)n1`: “inactive”; for `O=S(=O)(Oc1ccc(Cl)cc1)c1ccc(Cl)cc1`: “inactive”; for `CCOC(=O)C(C)OC(=O)c1cc(Oc2ccc(C(F)(F)F)cc2Cl)ccc1[N+](=O)[O-]` (stereo not given): “inactive”.
Still for that read-out and setting: with `C=CC(=O)OCCO` the entry was “inactive”; with `CCN(CC)C(=O)/C(Cl)=C(\C)OP(=O)(OC)OC`, “inactive”; with `Nc1cccnc1`, “inactive”.
On the same count and under the same terms, with `c1cc(OCC2CO2)ccc1Cc1ccc(OCC2CO2)cc1` (stereo not given) the entry was “inactive”; with `CCCCN(CC)c1c([N+](=O)[O-])cc(C(F)(F)F)cc1[N+](=O)[O-]`, “inactive”.
Take `CC(C)NC(C)C`: the “activity change, negative = inhibition” value was -2.87% [at 42.5 µM].

The values are drawn from PubChem BioAssay (Tox21).
